Whole data set: some 33,000 sequences, median “E-score (-0.5 to 0.5)” near -0.043, cut for the highest 2% near 0.37. The full list was thinned out, with the highest values kept by preference.
Target: T1, Upc2 (UniProt Q12151)
T1 sequence: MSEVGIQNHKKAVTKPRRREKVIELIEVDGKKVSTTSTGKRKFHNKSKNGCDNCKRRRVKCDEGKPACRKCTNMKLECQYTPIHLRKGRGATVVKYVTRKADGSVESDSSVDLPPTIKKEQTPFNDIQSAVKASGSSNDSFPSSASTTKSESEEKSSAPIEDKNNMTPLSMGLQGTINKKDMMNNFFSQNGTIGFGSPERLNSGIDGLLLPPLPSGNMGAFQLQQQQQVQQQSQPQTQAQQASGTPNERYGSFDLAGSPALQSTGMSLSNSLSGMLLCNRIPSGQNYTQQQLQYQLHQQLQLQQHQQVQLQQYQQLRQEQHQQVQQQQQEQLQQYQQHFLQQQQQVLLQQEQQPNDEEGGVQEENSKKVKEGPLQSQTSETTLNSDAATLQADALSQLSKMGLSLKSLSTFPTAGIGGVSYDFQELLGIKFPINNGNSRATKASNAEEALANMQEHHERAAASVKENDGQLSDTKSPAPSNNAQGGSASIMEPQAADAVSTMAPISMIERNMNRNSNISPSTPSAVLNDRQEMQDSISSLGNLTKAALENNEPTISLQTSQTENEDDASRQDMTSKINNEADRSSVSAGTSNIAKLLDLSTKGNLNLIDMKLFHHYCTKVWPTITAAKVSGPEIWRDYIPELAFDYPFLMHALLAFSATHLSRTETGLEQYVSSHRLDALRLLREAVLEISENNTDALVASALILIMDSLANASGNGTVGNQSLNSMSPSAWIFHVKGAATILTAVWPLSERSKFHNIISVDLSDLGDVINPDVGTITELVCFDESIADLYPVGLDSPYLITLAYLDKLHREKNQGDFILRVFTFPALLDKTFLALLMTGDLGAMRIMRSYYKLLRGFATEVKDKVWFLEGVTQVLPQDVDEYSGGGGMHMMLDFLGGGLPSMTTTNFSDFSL
Assay: PBM E-score (8-mer binding enrichment) (E-score (-0.5 to 0.5)); higher = stronger / more preferred TF binding
Conditions: protein concentration: 200 nM; construct: GST-full length
Method: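 Universal 'all 10-mer' protein binding microarrays (Agilent AMADID 015681) probed with GST-tagged S. cerevisiae TFs (full-length or DBD) made by in vitro transcription/translation (PURExpress), about 100-200 nM. Bound TF was detected with fluorescent anti-GST. Each ungapped 8-mer (which stands for itself and its reverse complement) is scored by the PBM enrichment score (E-score), a modified Wilcoxon-Mann-Whitney statistic from -0.5 to +0.5, computed with the Universal PBM Analysis Suite. Scale: above 0.35 generally sequence-specific binding.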

| Sequence | PBM E-score |
| --- | --- |
| GGTTTGGA | -0.0119 |
| ACCGTAAG | 0.185 |
| AGCAAGAG | -0.203 |
| ACATTCGA | 0.0307 |
| CACCATGC | -0.295 |
| CGTCGATC | -0.0198 |
| GCGAGTAC | 0.204 |
| AAGAACGG | 0.0306 |
| AGCGAGGG | 0.245 |
| AGATACGA | 0.454 |
| AGCTACGA | 0.34 |
| ATAGTTTG | -0.0286 |
| CCGAAAAA | 0.0605 |
| CATCCACA | -0.0464 |
| GCAGATCA | -0.161 |
| AGGAGCCG | -0.224 |
| CAGCTATA | 0.0617 |
| GGTACTAC | 0.0298 |
| TATCGCGA | 0.182 |
| ACATTCGT | 0.375 |
| CGTAAACC | 0.364 |
| AAATGAAC | 0.118 |
| CACAAACG | 0.387 |
| CTCGCTTA | 0.423 |
| GCACGACA | 0.0592 |
| CTGTACCA | -0.134 |

| Sequence | PBM E-score |
| --- | --- |
| ATTTAACC | -0.0686 |
| CGTAAATC | 0.352 |
| CGTGCTTC | 0.014 |
| GCGTTTAA | 0.4 |
| ACCAGTGG | -0.247 |
| ATACGATA | 0.472 |
| AAGTATAC | 0.306 |
| GACGTAAC | 0.0258 |
| CGTACCCC | 0.391 |
| CACGATTC | 0.258 |
| GTGGTTGA | -0.0855 |
| CACTTTCA | -0.151 |
| GAGTAGGC | -0.18 |
| AGTATGTA | 0.0299 |
| CTTAACGC | 0.17 |
| CCCATCGG | 0.0976 |
| CGGTTTAG | 0.161 |
| CCTGGGAC | -0.25 |
| CGTCGGGC | -0.231 |
| GGCTGTGA | -0.125 |
| CGTTTGCA | 0.395 |
| GAACGATA | 0.402 |
| AGTTTACA | -0.0264 |
| CTTAACCA | -0.0796 |
| AGTACCAC | -0.0837 |
| CTAAGCGA | 0.416 |

| Sequence | PBM E-score |
| --- | --- |
| GCGTAACA | 0.118 |
| GTATATAC | 0.395 |
| AGTACCTA | -0.109 |
| GTACTCTA | -0.0205 |
| ACGTTAAA | 0.269 |
| GAGCGATA | 0.218 |
| ATGGTACG | 0.388 |
| GGTTACTA | -0.0998 |
| ATTTCGTC | 0.0429 |
| AATTTACG | 0.335 |
| CGGGCTAG | -0.117 |
| AGTGCTAT | -0.0648 |
| ATGGTACC | -0.257 |
| AAAGCATC | 0.0386 |
| GACGACAA | 0.0707 |
| CGACGACG | 0.0684 |
| TAGAAACA | 0.0409 |
| TCGCATCA | 0.209 |
| ACTCTACT | 0.0626 |
| CACCGTAC | 0.401 |
| AGACGAGA | 0.184 |
| CTAGGGAA | -0.179 |
| CTACGAGC | 0.393 |
| ACGTAAAC | 0.345 |
| CATCGTCC | -0.0591 |
| TACGAAAA | 0.411 |

| Sequence | PBM E-score |
| --- | --- |
| ACGCACTC | 0.151 |
| ACGAGGTG | 0.367 |
| GCGTTTTA | 0.206 |
| ACAATGAT | -0.102 |
| CGTACAGC | 0.446 |
| TAACGACA | 0.381 |
| AATAAACG | 0.429 |
| CCCCAACG | -0.107 |
| GGTTCGGA | -0.168 |
| CGTCGTCA | 0.055 |
| CTCGAACA | -0.00626 |
| CCAGTACC | 0.0225 |
| GGGCTGTA | -0.0846 |
| TGTACAAA | 0.0122 |
| GACTGGAC | -0.215 |
| AGTCGTCG | 0.0489 |
| AATACCGC | -0.131 |
| AAACGGCA | 0.37 |
| CCGTATAG | 0.485 |
| CCGACACC | 0.0358 |
| CCGTCCAC | -0.0949 |
| GCCAGACC | -0.138 |
| AAAAGGGA | -0.2 |
| GCGCTCCA | -0.195 |
| GATAGAAA | 0.0471 |
| GATCTCCC | -0.162 |

| Sequence | PBM E-score |
| --- | --- |
| CGTTAAGA | 0.341 |
| CGGGATAC | 0.18 |
| CACTTCAA | -0.0335 |
| TAACGTTA | 0.102 |
| ACGCTTAA | 0.135 |
| ATCGTCCG | -0.101 |
| AGCCAAAA | -0.178 |
| CGGTATAA | 0.267 |
| CCCGAGCC | -0.0326 |
| CCAGGATA | 0.0403 |
| TCATACGA | 0.469 |
| CATAGTAC | 0.0276 |
| CCTCTCAG | -0.352 |
| CTCTACGC | 0.0628 |
| AACGAATC | 0.39 |
| GGATCGAC | -0.14 |
| GAGCACAA | -0.0319 |
| AAAATGTC | 0.14 |
| GCCGAGAA | 0.068 |
| ACCGAAGG | 0.0458 |
| CCTACAGC | -0.334 |
| GGGAGCAA | -0.11 |
| CATACGGC | 0.383 |
| AAACGACT | 0.456 |
| CCTTCGTC | 0.00619 |
| AATCGTAA | 0.368 |

| Sequence | PBM E-score |
| --- | --- |
| AGACGAAA | 0.196 |
| CATATAAG | 0.17 |
| CGGCCGTA | 0.378 |
| GTATAGAA | 0.345 |
| CGGACTAC | -0.113 |
| ACGAGAAG | 0.277 |
| CAACGAAA | 0.221 |
| AGTGGTCC | -0.123 |
| TTACTCAA | 0.0201 |
| CGTAACGC | 0.324 |
| AATCACCG | 0.00219 |
| CACCGTAA | 0.32 |
| ATTATACA | 0.0589 |
| AAACGACG | 0.476 |
| ATGTTAGG | -0.00946 |
| AGCAAGTC | -0.148 |
| ATCCCGTG | 0.0975 |
| GACGTAAA | 0.228 |
| AGTCGTTA | 0.317 |
| ATAGATCC | -0.0535 |
| CGTTAAAA | 0.364 |
| ACACGCTC | 0.0594 |
| AAGATCGT | 0.371 |
| CTTCCACC | -0.173 |
| AGATCGTA | 0.387 |
| AGACGACC | 0.132 |

| Sequence | PBM E-score |
| --- | --- |
| AGATCGTC | -0.141 |
| GCTAGTGA | -0.115 |
| AAATCTAA | -0.16 |
| CCTCGTGC | 0.0326 |
| GGTCCACA | -0.166 |
| CTCCACCA | -0.177 |
| GGCTCGAA | -0.0434 |
| AAACGAGG | 0.481 |
| AGTATGAA | 0.00208 |
| GGTACGTA | 0.313 |
| CCATCGAC | -0.247 |
| CTCGTAGC | 0.4 |
| AGCGCAAC | 0.149 |
| ACAAATCT | 0.0248 |
| CTAGTGTC | 0.0134 |
| ACGACACC | 0.374 |
| AGGAACGA | 0.449 |
| CGCCGCTC | -0.0776 |
| ACTCGCCC | -0.205 |
| GGTTTAGA | -0.055 |
| AACCGTAA | 0.233 |
| AATACGCT | 0.212 |
